An excerpt weighted towards active compounds, which were near 32% of everything screened.
CYP2C19 inh = blockers of cytochrome P450 2C19 activity – biochemical, luminescence, ADME assay, primary screen. P33261. CYP2C19 Supersomes, luciferin-H EGE luminescence, 30 min. inhibition, % at 5 µM. hit rate 21% among 96,000;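 active means CYP2C19 inhibition above a set limit at 5 µM in the primary screen, cut at about 50% in these data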;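 further: plate controls were negative control wells for no effect and 2.5 mM tranylcypromine positive control for full effect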
CYP2C19 activ = human CYP2C19 activators, primary screen, biochemical, luminescence | activation factor at 5 µM | recombinant CYP2C19, luciferin-H EGE luminescence; stronger effect = higher value; 0 = fully inhibited enzyme, 1 = untreated enzyme | 96,000 tested, under 10 active | Cytochrome P450 2C19 (Homo sapiens), P33261;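 active means activation factor of at least 2 at 5 µM in the primary screen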;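 further: 0 = wells with 2.5 mM tranylcypromine and 1 = vehicle-only wells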
PostGolgi ctrl = growth inhibition of yeast control strain, primary screen, counter-screen for post-Golgi transport modulator project | inhibition, % at 10 µM | efflux-deficient yeast background strain, growth absorbance A615, 16 h | AID 738, 2007 | hit rate 5% among 98,000
CYP2C9 activ = human CYP2C9 activators, primary screen, biochemical, luminescence | recombinant CYP2C9, luciferin-H conversion; stronger effect = higher value; factor 1 = untreated enzyme, 0 = blocked | activation factor at 5 µM | hit rate 1.4% among 96,000 | AID 1024, 2008;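 active means activation factor of 2 or more for CYP2C9 at a 5 µM dose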;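 further: 0 = sulfaphenazole-blocked wells and 1 = vehicle-only wells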
Target sequence (P11712 whole entry, looked up): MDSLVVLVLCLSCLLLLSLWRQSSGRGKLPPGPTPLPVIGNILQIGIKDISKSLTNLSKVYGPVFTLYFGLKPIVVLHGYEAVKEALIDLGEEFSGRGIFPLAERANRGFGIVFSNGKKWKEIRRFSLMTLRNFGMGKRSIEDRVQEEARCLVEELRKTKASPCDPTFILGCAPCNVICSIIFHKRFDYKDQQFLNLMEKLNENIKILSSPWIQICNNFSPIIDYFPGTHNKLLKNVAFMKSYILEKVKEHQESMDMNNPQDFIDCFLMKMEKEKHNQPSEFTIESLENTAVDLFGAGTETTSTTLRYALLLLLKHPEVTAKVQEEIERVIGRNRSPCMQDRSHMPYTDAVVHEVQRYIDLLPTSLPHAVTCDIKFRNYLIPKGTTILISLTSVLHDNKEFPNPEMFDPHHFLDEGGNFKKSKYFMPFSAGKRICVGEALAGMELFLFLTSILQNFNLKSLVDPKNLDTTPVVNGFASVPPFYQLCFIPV
CYP2C9 inh = blockers of cytochrome P450 2C9 activity – biochemical, luminescence, ADME assay, primary screen; P11712; CYP2C9 Supersomes, luciferin-H conversion; inhibition, % at 5 µM; hit rate 20% among 96,000;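 active means blocking of liver enzyme CYP2C9 beyond about 50% at 5 µM, limit read from the data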
PostGolgi yeast = phenotypic screen on post-Golgi transport, primary screen; post-Golgi transport phenotypic cell assay; inhibition, % at 10 µM; hit rate 0.9% among 98,000;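 further: yeast cells grown in 1536-well plates; yeast grown about 18 h at 30C before absorbance read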
The depositor's hits bear a star; nt = no result given. Unless noted, no stated cut-off is given here; in the data, active means inhibition above about 30%; inactive means the rest.

SMILES	CYP2C19 inh	CYP2C19 activ	PostGolgi ctrl	CYP2C9 activ	CYP2C9 inh	PostGolgi yeast
CC(Oc1ccc(Cl)cc1Cl)C(=O)Nc1ccc(S(=O)(=O)Nc2cnc3ccccc3n2)cc1 (stereo unspecified)	14.5	0.9	48.8*	0	99.5*	57.3*
CN(NC(N)=O)c1ncc(C(F)(F)F)cc1Cl	5.0	0.9	-1.6	1	-0.2	24.2
CCC(C)(C)n1nnnc1CN(Cc1cccs1)Cc1cc2cc(OC)ccc2[nH]c1=O	70.1*	0.3	4.8	0.4	59.3*	-3.2
Cc1ccc(Cn2nnnc2CN2CCC(O)(c3ccc(F)cc3)CC2)cc1	33.8	0.7	20.5	0.6	37.4	9.9
O=C(CC(c1ccc(F)cc1)c1ccco1)N1CCOCC1 (stereo unspecified)	74.4*	0.3	-2.1	1	1.6	-9.6
Cc1ccc(C(=O)c2c(C)oc3c2C(=O)C(=O)c2ccccc2-3)cc1	62.8*	0.4	-5.5	0.4	56.3*	28.8
COc1cc(-c2c(C#N)c(N)nc(SCc3ccncc3)c2C#N)cc(OC)c1OC	100.0*	0	18.1	0	100.4*	0.9
CC1C(=O)C(C)C(c2ccco2)NC1c1ccco1 (stereo unspecified)	93.6*	0.1	-10.3	1.3	-28.6	2.0
CCOC(=O)c1cnc(SCC(=O)Nc2ccc(NC(=O)CC)c(OC)c2)nc1N	20.2	0.8	-1.2	0.5	49.7	-8.3
O=C(Cc1cccs1)NCC1CCCO1 (stereo unspecified)	-4.9	1	3.5	1	-0.6	-1.6
Cc1nc2sc(C(c3cccs3)N3CCN(c4ccccc4)CC3)c(O)n2n1 (stereo unspecified)	9.3	0.9	nt	0.9	5.3	nt
COCCNC(=O)CN1CCC(NC(=O)Nc2ccc(C(F)(F)F)cc2)CC1	22.4	0.8	3.8	0.9	9.9	-4.2
CCN(CC)CCNC(=O)c1ccc(Cl)c(S(=O)(=O)N2CCCCCC2)c1	-3.1	1	6.5	0.3	72.5*	15.9
CCOc1ccccc1-c1nc(C(N)=O)c2[nH]c(=O)n(-c3cccc(C)c3)c2n1	47.8	0.5	16.7	0.4	63.7*	23.4
CC(=O)N=C1SC2CS(=O)(=O)CC2N1c1cccc(Cl)c1Cl (stereo unspecified)	11.1	0.9	16.1	0.3	66.5*	-33.2
CCCN(Cc1cc2ccc(C)cc2[nH]c1=O)S(=O)(=O)c1ccccc1	36.5	0.6	36.5*	0	97.4*	8.1
Cc1ccc(Cl)cc1N1CCN(S(=O)(=O)c2ccc3c(c2)OCCO3)CC1	45.9	0.5	19.1	0.2	79.5*	2.1
O=C(Cn1cc2c(n1)CCCC2)N1CCCC1	-0.4	1	6.1	1.1	-9.9	3.2
O=C(O)CCC(=O)Nc1ccc(OCC(=O)O)cc1	-18.9	1.2	-11.8	1.3	-27.2	4.5
COC(=O)CCC(=O)Nc1cccc(C(=O)Nc2cccc(Cl)c2)c1	23.5	0.8	6.3	0.7	34.6	-1.4
O=C(CSc1ccc2ccccc2c1)Nc1ccncc1	96.8*	0	92.2*	0	95.3*	103.2*
COc1ccccc1Nc1nc(-c2sc(NC(=O)CC(C)C)nc2C)cs1	15.0	0.8	-2.1	0.5	54.0*	-7.3
C1=CC2CC1CC2CN1CCN(c2ccccc2)CC1 (stereo unspecified)	66.5*	0.3	10.8	0.8	20.2	-8.0
O=c1c(-c2nnc(SCc3ccc(Cl)c(Cl)c3)o2)cccn1Cc1ccccc1	84.5*	0.2	54.0*	0.4	55.5*	8.5
COc1ccccc1OCc1nc(C#N)c(N2CC(C)CC(C)C2)o1 (stereo unspecified)	42.4	0.6	27.6	0.6	43.1	-2.0
SMILES	CYP2C19 inh	CYP2C19 activ	PostGolgi ctrl	CYP2C9 activ	CYP2C9 inh	PostGolgi yeast
CCOc1ccc(CCNC(=O)C2CCCN(c3nnc(-n4cccc4)s3)C2)cc1OCC (stereo unspecified)	49.4	0.5	6.6	0.4	60.5*	-14.5
C=CCOc1cccc(C2/C(=C(/O)c3ccc(F)cc3)C(=O)C(=O)N2CCN2CCOCC2)c1 (stereo unspecified)	8.8	0.9	21.9	1	2.2	-9.4
Cc1nc(N)nc(-c2ccccc2O)n1	22.4	0.8	11.5	0.7	30.8	0.0
Cc1cc(/C=C(\C#N)C(=O)NCc2ccco2)c(C)n1C1CCCC1	-23.4	1.2	20.0	0.8	22.5	1.9
Cc1cc(/C=C(/C#N)c2cccc(Cl)c2)c(C)n1C	31.7	0.7	42.9*	1	-2.5	-0.4
CC(C)NC(=O)Cn1c(SCC(=O)N2c3ccccc3CC2C)nc2ccccc21 (stereo unspecified)	60.6*	0.4	2.4	0.1	91.1*	3.2
O=C(NCc1ccco1)c1cc(-c2cccs2)on1	16.0	0.8	-3.2	1.7	-66.6	1.9
CCCCN(C(=O)NC(=O)Nc1ccccc1OC)S(C)(=O)=O	27.3	0.7	9.6	0.7	33.9	1.8
COc1ccc(NC(=O)CN2CCC3(O)CCCCC3C2c2ccccc2OC)cc1 (stereo unspecified)	73.7*	0.3	9.7	0.1	90.8*	9.8
O=C(NC1CCCCC1)c1cccs1	-1.6	1	9.3	1	4.5	9.6
CCc1ccc(/C=N/NC(=O)c2cc(C3CC3)nc3ccccc23)s1	25.0	0.8	32.0*	0.2	81.4*	10.7
Cc1cccc(NC(=O)N(C)Cc2cccs2)c1	44.0	0.6	3.1	1.3	-28.4	-8.5
CC1(C)C(c2cccs2)=[N+]([O-])C2(CCCCC/C2=N\NC(N)=O)N1O (stereo unspecified)	-12.7	1.1	6.4	1.1	-14.5	-0.3
CCOc1ccc(NC(=O)C23CC4CC(C2)CC(c2ccccc2)(C4)C3)cc1	37.8	0.6	13.6	0.8	23.4	7.4
CC(C)(C)n1nnnc1C(c1ccccc1F)N1CCN(C2CCCC2)CC1 (stereo unspecified)	-9.1	1.1	-0.4	1	3.2	-7.5
CCC(C)c1ccc(NC(=O)c2cccs2)cc1 (stereo unspecified)	25.2	0.7	7.7	0.6	36.2	-1.3
S=c1[nH]nc(C2CCCCC2)n1/N=C/C=C/c1ccccc1	24.4	0.8	30.5*	0.7	32.1	20.0
CCC(=O)Nn1cnc2c(c1=O)C1(CCCCC1)Cc1ccccc1-2	42.3	0.6	30.9*	1.1	-8.7	3.2
CC(C)CNC(=O)CSc1nnc(-c2cccc(S(=O)(=O)N3CCCCC3)c2)o1	25.6	0.7	-2.4	0.5	45.2	-1.3
Cc1cc(C)nc(N2CCCC(C(=O)NC3CCCC3)C2)n1 (stereo unspecified)	58.0*	0.4	7.6	0.8	21.2	-1.4
Cc1nnc(NC(=O)CSc2nnc(-c3ccc(S(=O)(=O)N4CCCC4)cc3)n2C)s1	nt	nt	8.3	nt	nt	4.2
CCn1c(CSc2nc3ccccc3s2)nnc1SCC(=O)OC(C)(C)C	18.3	0.8	11.9	1.1	-8.9	10.6
O=C(c1cnc2n(c1=O)CCS2)N1CCN(c2ccc([N+](=O)[O-])cc2)CC1	-5.9	1.1	15.4	0.9	8.8	-3.5
